# Assay results taken from PubChem BioAssay (EPA / NIEHS).
# Inconclusive results are not listed. Calls of active or inactive are those of the source. Rule for the calls: active = hit-call score of the fitted dose curve at least 0.9, where 1 is the maximum; inconclusive = response in the unintended direction; inactive = score below 0.9.
# Legend:
# [1] = target: guinea pig Serotonin, 5-Hydroxytryptamine Receptor 4 (5HT4), HTR4 (gene 100135548) (UniProt O70528); assay: NVS_GPCR_g5HT4: NovaScreen (NVS) G Protein-Coupled Receptor Assay for guinea pig Serotonin, 5-Hydroxytryptamine Receptor 4 (5HT4) (AID 2283294)
# Chain of guinea pig Serotonin, 5-Hydroxytryptamine Receptor 4 (5HT4), HTR4 (gene 100135548) (O70528 whole entry, looked up): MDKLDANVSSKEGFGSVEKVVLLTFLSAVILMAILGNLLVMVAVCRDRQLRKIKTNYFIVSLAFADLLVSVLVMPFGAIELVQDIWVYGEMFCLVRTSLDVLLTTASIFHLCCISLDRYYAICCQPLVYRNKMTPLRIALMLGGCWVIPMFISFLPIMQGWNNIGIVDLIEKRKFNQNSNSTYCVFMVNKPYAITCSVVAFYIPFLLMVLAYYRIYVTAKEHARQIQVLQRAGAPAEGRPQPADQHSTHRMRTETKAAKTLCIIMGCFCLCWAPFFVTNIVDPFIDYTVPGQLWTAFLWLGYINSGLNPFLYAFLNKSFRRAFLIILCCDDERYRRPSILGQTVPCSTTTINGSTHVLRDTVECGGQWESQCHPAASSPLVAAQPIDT
# Method in brief: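 Compounds first screened in duplicate at 25 uM, actives followed up in concentration series. Binding measured as displacement of specific radioligand from guinea pig striatal membranes, 1 h, filter-based scintillation read-out versus DMSO baseline.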
# [2] = target: rat Adrenergic, Alpha 1A Receptor (Adra1A), Adra1a (gene 29412) (UniProt P43140); assay: NVS_GPCR_rAdra1A: NovaScreen (NVS) G Protein-Coupled Receptor Assay for rat Adrenergic, Alpha 1A Receptor (Adra1A) (AID 2283296)
# Chain of rat Adrenergic, Alpha 1A Receptor (Adra1A), Adra1a (gene 29412) (P43140 whole entry, looked up): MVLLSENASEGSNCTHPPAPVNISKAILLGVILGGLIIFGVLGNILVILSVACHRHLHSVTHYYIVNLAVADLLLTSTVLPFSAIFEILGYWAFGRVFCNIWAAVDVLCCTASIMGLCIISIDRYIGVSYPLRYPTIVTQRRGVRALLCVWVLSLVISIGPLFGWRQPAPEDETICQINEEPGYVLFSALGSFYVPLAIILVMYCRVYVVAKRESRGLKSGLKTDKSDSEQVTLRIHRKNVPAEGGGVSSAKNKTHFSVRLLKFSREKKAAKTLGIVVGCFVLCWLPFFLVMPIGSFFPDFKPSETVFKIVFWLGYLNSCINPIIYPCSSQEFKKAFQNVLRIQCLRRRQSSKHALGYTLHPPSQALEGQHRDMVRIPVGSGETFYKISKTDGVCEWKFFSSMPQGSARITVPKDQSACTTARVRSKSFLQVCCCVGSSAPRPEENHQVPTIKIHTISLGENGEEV
# Method in brief: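 Filter radiodetection after 1 h competitive binding on CEC-pretreated rat cortical membranes. Duplicate single-point screening at 25 uM; active chemicals retested across concentration series.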
# [3] = target: rat Adrenergic Receptor, Beta (Adrb), Non-selective Binding, Adrb1 (gene 24925) (UniProt P18090); assay: NVS_GPCR_rAdrb_NonSelective: NovaScreen (NVS) G Protein-Coupled Receptor Assay for rat Adrenergic Receptor, Beta (Adrb), Non-selective Binding (AID 2283298)
# Chain of rat Adrenergic Receptor, Beta (Adrb), Non-selective Binding, Adrb1 (gene 24925) (P18090 whole entry, looked up): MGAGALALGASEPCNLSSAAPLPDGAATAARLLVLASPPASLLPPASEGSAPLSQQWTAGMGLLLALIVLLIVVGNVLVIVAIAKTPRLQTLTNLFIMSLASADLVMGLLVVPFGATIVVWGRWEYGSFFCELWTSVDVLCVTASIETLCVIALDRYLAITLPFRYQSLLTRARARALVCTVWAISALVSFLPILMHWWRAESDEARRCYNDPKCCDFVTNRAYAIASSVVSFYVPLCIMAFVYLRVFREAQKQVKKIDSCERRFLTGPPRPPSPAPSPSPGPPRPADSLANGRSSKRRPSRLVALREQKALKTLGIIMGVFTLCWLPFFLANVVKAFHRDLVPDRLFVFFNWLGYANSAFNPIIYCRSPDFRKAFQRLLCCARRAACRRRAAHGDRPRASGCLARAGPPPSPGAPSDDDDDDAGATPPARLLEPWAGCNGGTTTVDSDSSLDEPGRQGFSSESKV
# Method in brief: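 Rat cortical membranes incubated 1 h with beta-adrenergic radioligand and test chemical; bound ligand measured by filtration and scintillation counting. Screen at 25 uM duplicate, then concentration series with 50 uM maximum; loss of signal versus DMSO.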
# Adra2b (gene 24174) = Adra2b (gene 24174) (UniProt P19328); assay: NVS_GPCR_rmAdra2B: NovaScreen (NVS) G Protein-Coupled Receptor Assay for hybird cells Adrenergic, Alpha 2B Receptor (Adra2B) (AID 2283306)
# Chain of Adra2b (gene 24174) (P19328 whole entry, looked up): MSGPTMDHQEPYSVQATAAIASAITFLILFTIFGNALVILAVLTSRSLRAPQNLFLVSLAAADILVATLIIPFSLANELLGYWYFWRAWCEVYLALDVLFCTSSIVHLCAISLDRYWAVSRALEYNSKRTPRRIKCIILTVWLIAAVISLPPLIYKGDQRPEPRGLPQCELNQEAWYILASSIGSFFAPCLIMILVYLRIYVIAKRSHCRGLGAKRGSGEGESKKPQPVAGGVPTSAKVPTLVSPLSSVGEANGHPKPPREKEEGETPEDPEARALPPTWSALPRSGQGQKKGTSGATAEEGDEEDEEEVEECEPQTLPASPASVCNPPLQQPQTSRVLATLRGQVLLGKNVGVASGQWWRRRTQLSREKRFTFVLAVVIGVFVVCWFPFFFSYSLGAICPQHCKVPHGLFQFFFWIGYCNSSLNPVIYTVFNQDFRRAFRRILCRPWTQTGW
# Method in brief: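 Compounds screened first at 25 uM in duplicate, with actives followed up in concentration-response; specific radioligand displacement from hybrid neuroglioma/blastoma cell membrane preparations measured by filter scintillation counting after 1 h, normalized to DMSO.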
# [4] = target: rat Neurokinin-1 Receptor (NK1), Tacr1 (gene 24807) (UniProt P14600); assay: NVS_GPCR_rNK1: NovaScreen (NVS) G Protein-Coupled Receptor Assay for rat Neurokinin-1 Receptor (NK1) (AID 2283309)
# Chain of rat Neurokinin-1 Receptor (NK1), Tacr1 (gene 24807) (P14600 whole entry, looked up): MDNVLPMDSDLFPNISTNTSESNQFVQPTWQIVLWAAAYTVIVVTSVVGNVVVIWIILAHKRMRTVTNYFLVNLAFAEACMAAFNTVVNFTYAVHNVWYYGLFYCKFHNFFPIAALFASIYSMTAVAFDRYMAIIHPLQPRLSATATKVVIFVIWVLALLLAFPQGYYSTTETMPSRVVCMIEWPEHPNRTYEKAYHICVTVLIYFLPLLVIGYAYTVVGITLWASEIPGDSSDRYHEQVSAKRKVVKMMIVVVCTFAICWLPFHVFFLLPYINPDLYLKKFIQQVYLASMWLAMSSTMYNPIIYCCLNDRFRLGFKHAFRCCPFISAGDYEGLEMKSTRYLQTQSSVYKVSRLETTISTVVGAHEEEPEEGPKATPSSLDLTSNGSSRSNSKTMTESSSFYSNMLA
# Method in brief: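 Competitive radioligand binding to NK1 in rat submaxillary membranes, 1 h incubation, filtration and scintillation read-out. Compounds first screened at 25 uM in duplicate, then concentration-response for actives; signal loss relative to DMSO.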
# [5] = target: rat Opioid Receptor, Non-selective Sodium (Na+) Binding, Oprm1 (gene 25601) (UniProt P33535); assay: NVS_GPCR_rOpiate_NonSelectiveNa: NovaScreen (NVS) G Protein-Coupled Receptor Assay for rat Opioid Receptor, Non-selective Sodium (Na+) Binding (AID 2283311)
# Chain of rat Opioid Receptor, Non-selective Sodium (Na+) Binding, Oprm1 (gene 25601) (P33535 whole entry, looked up): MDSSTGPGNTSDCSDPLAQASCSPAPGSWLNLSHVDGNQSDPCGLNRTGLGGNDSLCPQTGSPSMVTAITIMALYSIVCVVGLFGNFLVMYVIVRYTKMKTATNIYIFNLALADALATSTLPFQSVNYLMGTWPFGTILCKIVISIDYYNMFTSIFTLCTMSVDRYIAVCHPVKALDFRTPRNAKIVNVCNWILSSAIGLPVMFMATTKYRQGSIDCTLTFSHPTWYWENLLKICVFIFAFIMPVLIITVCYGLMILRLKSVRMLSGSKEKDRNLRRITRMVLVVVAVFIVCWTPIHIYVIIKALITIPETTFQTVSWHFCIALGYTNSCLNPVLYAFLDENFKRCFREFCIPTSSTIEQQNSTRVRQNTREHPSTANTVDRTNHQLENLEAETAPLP
# Method in brief: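 Filtration radioligand binding on rat forebrain membrane preparations, read 1.5 h after dosing. Single-concentration 25 µM primary screen in duplicate, followed by singleton concentration series to 50 µM max for actives; DMSO baseline.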
# [6] = NVS_IC_rCaDHPRCh_L: NovaScreen (NVS) Ion Channel Assay for rat Calcium Channel, Type L, Dihydropyridine Site (CaDHPRCh_L) (AID 2283320)
# Method in brief: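 Rat cortex membrane preparation; dihydropyridine-site radioligand displacement read 1 h post-dose by filtration and scintillation. Primary single-point screen 25 uM in duplicate, then concentration series to 50 uM maximum; DMSO as negative control.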
# [7] = target: Sodium channel protein type 1 subunit alpha (Rattus norvegicus) (UniProt P04774); assay: NVS_IC_rNaCh_site2: NovaScreen (NVS) Ion Channel Assay for rat Sodium Channel, Site 2 (NaCh) (AID 2283322);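 note: hit means loss of radioligand binding signal relative to DMSO so AC50 marks displacement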
# Method in brief: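 Initial duplicate single-point testing at 25 uM, followed by concentration-response runs for actives. Binding of radioligand to rat forebrain membranes quantified after 1 h via filter-based radiodetection.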
# [8] = target: rat Adrenergic Receptor, Alpha 2 (Adra2), Non-selective Binding, Adra2a (gene 25083) (UniProt P22909); assay: NVS_GPCR_rAdra2_NonSelective: NovaScreen (NVS) G Protein-Coupled Receptor Assay for rat Adrenergic Receptor, Alpha 2 (Adra2), Non-selective Binding (AID 2283299)
# Chain of rat Adrenergic Receptor, Alpha 2 (Adra2), Non-selective Binding, Adra2a (gene 25083) (P22909 whole entry, looked up): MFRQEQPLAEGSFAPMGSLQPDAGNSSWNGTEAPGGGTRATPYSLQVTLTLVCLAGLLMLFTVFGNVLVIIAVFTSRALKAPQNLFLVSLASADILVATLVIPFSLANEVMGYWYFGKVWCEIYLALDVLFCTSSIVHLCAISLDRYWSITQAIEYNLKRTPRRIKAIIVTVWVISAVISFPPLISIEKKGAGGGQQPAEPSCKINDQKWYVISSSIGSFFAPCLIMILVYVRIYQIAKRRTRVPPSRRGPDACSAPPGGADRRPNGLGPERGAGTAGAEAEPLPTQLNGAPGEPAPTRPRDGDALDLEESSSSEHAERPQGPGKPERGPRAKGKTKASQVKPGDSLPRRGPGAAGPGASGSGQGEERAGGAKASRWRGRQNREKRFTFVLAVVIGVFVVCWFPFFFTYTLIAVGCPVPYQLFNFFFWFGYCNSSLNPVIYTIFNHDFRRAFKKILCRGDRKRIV
# Method in brief: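 Filter-based scintillation counting of radioligand binding to rat cortical membrane receptors, measured 1.25 hours post-dosing; loss of signal versus DMSO indicates displacement. Initial single-concentration duplicate at 25 uM, then concentration series.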
# [9] = target: rat Opioid Receptor, Non-selective Binding, Oprm1 (gene 25601) (UniProt P33535); assay: NVS_GPCR_rOpiate_NonSelective: NovaScreen (NVS) G Protein-Coupled Receptor Assay for rat Opioid Receptor, Non-selective Binding (AID 2283318)
# Chain of rat Opioid Receptor, Non-selective Binding, Oprm1 (gene 25601) (P33535 whole entry, looked up): as the sequence (P33535 whole entry, looked up) above
# Method in brief: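 Filter-based radioligand displacement using rat forebrain membrane preparations, measured 1.5 h post-dosing. Single-concentration duplicate screen at 25 uM, follow-up in concentration series; activity taken as signal loss relative to DMSO.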
# [10] = target: rat Serotonin, 5-Hydroxytryptamine Receptor (5HT), Non-Selective Binding, Htr1a (gene 24473) (UniProt P19327); assay: NVS_GPCR_r5HT_NonSelective: NovaScreen (NVS) G Protein-Coupled Receptor Assay for rat Serotonin, 5-Hydroxytryptamine Receptor (5HT), Non-Selective Binding (AID 2283295)
# Chain of rat Serotonin, 5-Hydroxytryptamine Receptor (5HT), Non-Selective Binding, Htr1a (gene 24473) (P19327 whole entry, looked up): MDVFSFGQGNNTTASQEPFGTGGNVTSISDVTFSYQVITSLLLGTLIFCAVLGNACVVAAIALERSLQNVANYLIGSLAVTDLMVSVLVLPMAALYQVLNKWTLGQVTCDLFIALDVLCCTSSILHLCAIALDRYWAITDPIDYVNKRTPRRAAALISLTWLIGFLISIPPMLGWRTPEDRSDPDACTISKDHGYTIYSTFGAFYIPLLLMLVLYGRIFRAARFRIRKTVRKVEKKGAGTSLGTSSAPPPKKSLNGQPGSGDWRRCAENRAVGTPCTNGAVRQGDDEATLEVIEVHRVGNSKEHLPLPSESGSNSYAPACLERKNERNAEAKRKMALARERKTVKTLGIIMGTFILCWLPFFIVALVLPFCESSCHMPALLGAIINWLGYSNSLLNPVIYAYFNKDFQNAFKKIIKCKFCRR
# Method in brief: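 Rat cortex membrane preparation incubated 1 h with radioligand and test chemical; bound radioactivity counted after filtration. Screening began in duplicate at 25 uM with concentration-series follow-up; fitting relative to DMSO.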
# [11] = target: rat Neonicotinoid receptor (NNR), Chrna7 (gene 25302) (UniProt Q05941); assay: NVS_LGIC_rNNR_BungSens: NovaScreen (NVS) Ligand-Gated Ion Channel Assay for rat Neonicotinoid receptor (NNR) (AID 2283315)
# Chain of rat Neonicotinoid receptor (NNR), Chrna7 (gene 25302) (Q05941 whole entry, looked up): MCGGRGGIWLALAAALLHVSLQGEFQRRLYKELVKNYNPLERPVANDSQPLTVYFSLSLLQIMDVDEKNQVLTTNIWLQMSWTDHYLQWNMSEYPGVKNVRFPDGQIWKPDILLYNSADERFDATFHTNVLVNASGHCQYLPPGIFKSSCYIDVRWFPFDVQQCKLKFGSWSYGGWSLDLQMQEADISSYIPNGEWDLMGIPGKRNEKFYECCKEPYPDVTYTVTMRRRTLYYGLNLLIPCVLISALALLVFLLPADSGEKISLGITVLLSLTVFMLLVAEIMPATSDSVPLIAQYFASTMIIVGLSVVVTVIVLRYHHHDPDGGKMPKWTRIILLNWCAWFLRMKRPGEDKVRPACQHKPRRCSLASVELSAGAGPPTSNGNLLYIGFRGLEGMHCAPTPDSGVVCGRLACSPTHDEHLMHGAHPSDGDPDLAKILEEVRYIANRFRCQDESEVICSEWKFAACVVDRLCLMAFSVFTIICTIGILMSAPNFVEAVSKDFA
# Method in brief: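 Rat cortical membrane preparation incubated 2.5 h with tritiated or iodinated radioligand and test chemical. Bound radioactivity was filtered and counted by scintillation, and displacement was analysed against DMSO.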
# [12] = target: rat Somatostatin Receptor (SST), Sstr1 (gene 25033) (UniProt P28646); assay: NVS_GPCR_rSST: NovaScreen (NVS) G Protein-Coupled Receptor Assay for rat Somatostatin Receptor (SST) (AID 2283314)
# Chain of rat Somatostatin Receptor (SST), Sstr1 (gene 25033) (P28646 whole entry, looked up): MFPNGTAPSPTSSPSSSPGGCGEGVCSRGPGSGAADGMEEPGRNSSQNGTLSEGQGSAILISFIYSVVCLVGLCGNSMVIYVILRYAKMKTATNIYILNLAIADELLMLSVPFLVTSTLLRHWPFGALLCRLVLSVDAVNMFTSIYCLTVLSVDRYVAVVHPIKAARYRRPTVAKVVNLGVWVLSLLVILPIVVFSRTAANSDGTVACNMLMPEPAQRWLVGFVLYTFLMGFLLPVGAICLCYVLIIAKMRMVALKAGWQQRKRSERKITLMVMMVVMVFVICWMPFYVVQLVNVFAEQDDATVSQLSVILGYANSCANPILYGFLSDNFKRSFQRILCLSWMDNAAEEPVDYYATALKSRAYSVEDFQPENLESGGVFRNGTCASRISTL
# Method in brief: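 Single-concentration duplicate screen (25 uM), then concentration-response up to 50 uM for chemicals passing a threshold such as 30% inhibition. Membranes came from rat forebrain. Binding was measured 1 h post-dose by filter radiodetection and scintillation, relative to DMSO.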
# [13] = target: rat Neurokinin-3 Receptor (NK3), Tacr3 (gene 24808) (UniProt P16177); assay: NVS_GPCR_rNK3: NovaScreen (NVS) G Protein-Coupled Receptor Assay for rat Neurokinin-3 Receptor (NK3) (AID 2283310)
# Method in brief: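 Filter-based radioligand displacement on rat cortex membrane preparations, read by scintillation 2 h post-dose. Chemicals first tested in duplicate at 25 uM; actives followed up in concentration series with a 50 uM maximum.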
# NCBI gene 24521 = assay: NVS_IC_rKATPCh: NovaScreen (NVS) Ion Channel Assay for rat Potassium Channel, ATP-Sensitive (KATPCh) (AID 2283319)
# Method in brief: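 Primary duplicate screen at 25 uM, then singleton concentration series to 50 uM maximum, in a rat cortex membrane radioligand displacement assay. Binding measured by filtration and scintillation 2 h post-dose; DMSO baseline.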
# [14] = target: rat Vasopressin 1 Receptor (V1), Avpr1a (gene 25107) (UniProt P30560); assay: NVS_GPCR_rV1: NovaScreen (NVS) G Protein-Coupled Receptor Assay for rat Vasopressin 1 Receptor (V1) (AID 2283316)
# Method in brief: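 Concentration-response up to 50 uM for chemicals passing a threshold such as 30% inhibition in an initial duplicate 25 uM screen. Displacement of radioligand from rat liver membranes measured after 1.5 h by filtration and scintillation.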
# [15] = target: mouse Cholecystokinin, CCK2 Receptor (CCKB), Cckbr (gene 12426) (UniProt P56481); assay: NVS_GPCR_mCKKBCentral: NovaScreen (NVS) G Protein-Coupled Receptor Assay for mouse Cholecystokinin, CCK2 Receptor (CCKB) (AID 2283293)
# Method in brief: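 Mouse forebrain membrane preparation incubated 2 h with chemical and radioligand; bound radioactivity counted after filtration. Single-concentration duplicate screen at 25 uM, then concentration series to 50 uM max for hits, DMSO as baseline.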
# [16] = target: rat Gamma-Aminobutyric Acid Type B Receptor (GABBR), Gabbr1 (gene 81657) (UniProt Q9Z0U4); assay: NVS_GPCR_rGABBR: NovaScreen (NVS) G Protein-Coupled Receptor Assay for rat Gamma-Aminobutyric Acid Type B Receptor (GABBR) (AID 2283301)
# Method in brief: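 Rat cortical membrane preparation, competitive radioligand binding for 1 h with filtration and scintillation readout. Actives from duplicate single-point 25 uM screening proceeded to concentration series with 50 uM top concentration.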
compound,measurement,setting,value
CCOC(=O)c1ccc(C2CCC(NC[C@H](O)COc3ccc(O)c(NS(C)(=O)=O)c3)CC2)cc1 (stereo not given in full),AC50,[1],2.57 µM (active)
same,AC50,[2],11.5 µM (active)
same,AC50,[3],8.67 µM (active)
same,AC50,Adra2b (gene 24174),23.4 µM (active)
same,outcome,[4],inactive
same,outcome,[5],inactive
same,AC50,[6],18.4 µM (active)
same,AC50,[7],3.33 µM (active)
CCCCCCc1ccc(O)cc1O,AC50,[1],36.6 µM (active)
same,outcome,[7],inactive
CC(=O)OCCC(C)C,outcome,[8],inactive
CCN(C(=O)c1cc(C)cc(OC[C@H](C)Nc2ccncc2)c1)C(C)C,AC50,[1],3.35 µM (active)
same,AC50,[2],7.54 µM (active)
same,AC50,[8],4.14 µM (active)
same,AC50,Adra2b (gene 24174),8.19 µM (active)
same,outcome,[9],inactive
same,AC50,[7],10.1 µM (active)
CCOC(=O)COc1ccc2c(c1)CC(NCC(O)c1cccc(Cl)c1)CC2 (stereo not given),outcome,[10],inactive
same,AC50,Adra2b (gene 24174),11.2 µM (active)
same,outcome,[6],inactive
same,AC50,[7],6.7 µM (active)
CC1(C)C(=O)N(Br)C(=O)N1Br,AC50,[10],17.1 µM (active)
CCn1nc(Cc2ccccc2)cc1C1CCN(C[C@H]2C[C@H](N(C)[C@@H](C(=O)O)C(C)C)C[C@@H]2c2cccc(F)c2)CC1,AC50,[1],25 µM (active)
same,outcome,[3],inactive
same,AC50,[5],7.28 µM (active)
same,AC50,[11],15.5 µM (active)
same,AC50,[9],4.11 µM (active)
same,AC50,[6],4.21 µM (active)
same,AC50,[7],17.4 µM (active)
O=C(O)CCN(C1(C(=O)NO)CCCC1)S(=O)(=O)c1ccc(Oc2ccc(F)cc2)cc1,outcome,Adra2b (gene 24174),inactive
same,outcome,[12],inactive
COc1ccc(/C=C/S(=O)(=O)NC(=O)c2ccc(C)cc2Cl)cc1,outcome,[5],inactive
CCOc1cccc(-n2cc(C(=O)N3CCN(c4cc(C(=O)O)c5ccccc5c4)CC3)nc2-c2ccc(C)cc2)c1,AC50,[4],14.8 µM (active)
same,AC50,[13],8.81 µM (active)
same,AC50,NCBI gene 24521,21.2 µM (active)
same,AC50,[7],7.07 µM (active)
CCCN(C1CCN(C(=O)C2CCNCC2)CC1)[C@@H]1CCc2ccc(OC)cc2C1,AC50,[1],8.99 µM (active)
same,AC50,[10],25 µM (active)
same,AC50,[3],18.3 µM (active)
same,AC50,Adra2b (gene 24174),7.66 µM (active)
same,outcome,[4],inactive
same,outcome,[14],inactive
same,outcome,[6],inactive
same,AC50,[7],7.66 µM (active)
Cc1[nH]cnc1C[C@H]1CCc2c(C)c3ccccc3n2C1=O,AC50,[1],6.64 µM (active)
same,AC50,[10],4.63 µM (active)
same,AC50,[2],8.9 µM (active)
same,AC50,[3],4.78 µM (active)
same,AC50,Adra2b (gene 24174),3.68 µM (active)
same,outcome,[4],inactive
same,outcome,[11],inactive
same,AC50,[9],9.93 µM (active)
same,AC50,[6],1.5 µM (active)
same,AC50,[7],10.4 µM (active)
CCc1cc(SCc2sc(-c3ccc(C(F)(F)F)cc3)nc2CN2CCN(c3ccc(OC)cc3)CC2)ccc1OCC(=O)O,AC50,[15],35.3 µM (active)
same,outcome,[16],inactive
same,outcome,[12],inactive
same,outcome,[9],inactive
same,AC50,NCBI gene 24521,35.9 µM (active)
same,AC50,[6],15.9 µM (active)
same,AC50,[7],25 µM (active)
CC[C@H]1CC[C@H](NCc2cc3c(cc2OC)[C@H]2C[C@H]2C(=O)N3C)[C@H](c2ccccc2)N1,AC50,[1],14.2 µM (active)
same,AC50,[8],13.3 µM (active)
same,outcome,[16],inactive
same,AC50,Adra2b (gene 24174),12.3 µM (active)
same,AC50,[4],0.296 µM (active)
same,AC50,[5],2.83 µM (active)
same,outcome,[11],inactive
same,AC50,[9],2.58 µM (active)
same,AC50,[7],0.163 µM (active)
